This note sets out measurements from PubChem BioAssay (Tox21).

The structures appear in SMILES notation. Inconclusive results are not listed. Activity calls are given as the source filed them. Calls come from the whole dose curve.
% is set by controls: 0 for no effect and ±100 for the full control effect.

A short description of this assay: qHTS assay to identify small molecule agonists or antagonists of the thyroid stimulating hormone receptor (TSHR) signaling pathway - wild type cell line counter screen (AID 1259384). The settings on record: HEK293 wild type, cAMP HTRF counter-screen, stronger effect = higher value; series mostly up to 92.4 µM; cAMP activity change: at the top concentration. The source says: U.S. Tox21 Program National Center for Advancing Translational Sciences [NCATS] NIH Chemical Genomics Center [NCGC] U.S. Environmental Protection Agency [EPA] National Institutes of Environmental Health Sciences [NIEHS] National Toxicology Program [NTP] U.S. Food and Drug Administration [FDA] Tox21 Assay Overview: TSHR is the receptor for thyrotropin (thyroid stimulating hormone or TSH), a member of the glycoprotein hormone family. TSH is released by the anterior pituitary gland and is the main regulator of thyroid gland growth and development. Upon binding circulating thyrotropin, a G-protein signal cascade activates adenylyl cyclase and […] cAMP concentration is increased. cAMP is a key second messenger involved extensively in cellular signal transduction pathways associated with the majority of G-protein coupled receptors (GPCRs). The activation of these GPCRs by neurotransmitters, lipids, nucleotides, peptides and hormones results in the activation or the inhibition of plasma membrane-bound adenylate cyclase through heterotrimeric G-proteins. A cell-based TSHR-Hek293 assay can be used to identify TSHR agonists. To eliminate the false positive compounds identified from screening a cell-based TSHR-Hek293 cell line, cAMP assay in a wild type Hek293 cells was used as a counter screening.
Tox21 Assay Protocol Summary: Hek293 cells (wild type) were dispensed at 800 cells/4 uL/well in 1536-well white plates using a Multidrop dispenser. After the assay plates were incubated at a 37 C/5% CO2 incubator for 18 hrs, 23 nL of compounds dissolved in DMSO, positive controls or DMSO only was transferred to the assay plate by a pin tool, followed by 1 ul medium containing Ro20-1724. After 30 min of incubation at room temperature, 2.5 ul/well of cAMP-d2 and 2.5 ul/well of anti-cAMP-cryptate were added respectively into the assay plates using a Flying Reagent Dispenser. The plates were incubated at room temperature for 1 hr. The fluorescence intensity in the plates was measured using an Envision plate reader. Each test compound was measured at 15 concentrations and in triplicates.
In general terms: In qHTS, concentration-response curves come from the screen itself.
As to `CCCCCCC(C)(C)C(=O)O`, the “cAMP activity change” value was -8.71% (inactive).
The same measure, in the same setting: next, `C=CCc1ccccc1OCC(O)CNC(C)C` (stereo not given): -2.9% [at 42.5 µM] (inactive); `O=C=Nc1cccc(C(F)(F)F)c1`: -1.13% (inactive); `NNC(=O)CP(=O)(c1ccccc1)c1ccccc1`: 1.69% [at 42.5 µM] (inactive).
Consider `C[C@]12CC[C@@H]3c4ccc(O)cc4CC[C@H]3[C@@H]1CC[C@@H]2OC(=O)CCC1CCCC1`, for which the call was inactive.
Turning to `Oc1cccc(Nc2ccccc2)c1`, the “cAMP activity change” value was 0.389% (inactive).
In the case of `CC1(C)[C@@H](OC(=O)CCC(=O)O)CC[C@]2(C)[C@H]3C(=O)C=C4[C@@H]5C[C@@](C)(C(=O)O)CC[C@]5(C)CC[C@@]4(C)[C@]3(C)CC[C@@H]12`, the “cAMP activity change” value was -2.18% [at 42.5 µM] (inactive).
On the same count and under the same terms, next, `CC(=O)c1ccc([N+](=O)[O-])cc1`: -4.52% (inactive); `CCCCCCCCCCC(=O)O`: 7.48% (inactive).
Consider `Brc1cc(Br)c(Oc2cc(Br)c(Br)cc2Br)cc1Br`, for which the “cAMP activity change” value was -0.0306% [at 42.5 µM] (inactive).
Same read-out and setting: next, `CCC1(CO)COCOC1`: 8.96% (inactive); `CN1C(=O)c2ccccc2C1=O`: 1.04% (inactive); `CCC(OCCCOC)OC(C)=O` (stereo not given): -1.35% (inactive).
On the same count and under the same terms, the result for `O=c1cc(-c2ccccc2)oc2ccc3ccccc3c12` reads 4.03% (inactive).
With `Cc1cc(=O)c2c(O)c3c(O)cc(=O)c4c3c3c(cc(O)c1c23)C(C)(C)C=4O`, the cAMP activity change is 14.8% [at 18.9 µM] (inactive).
Still for that read-out and setting: next, `C=CC(C)(CCC=C(C)C)OC(=O)CC(C)C` (stereo not given): 4.37% (inactive); `CN(C)CCN1C(=O)c2ccccc2N(C)c2ccccc21`: 0.485% [at 42.5 µM] (inactive); `CCCCCCCCC(CCCCCC)C(=O)O` (stereo not given): 4.15% (inactive).
Same read-out and setting: next, `CC(=O)Oc1ccc([N+](=O)[O-])cc1CCl`: -1.39% (inactive); `OCCOCC#CCOCCO`: -2.07% (inactive).
On the same count and under the same terms, next, `COc1ccccc1NC(=O)c1cc2ccccc2cc1O`: -0.22% (inactive); `Oc1ccc(Cl)c2cccnc12`: -3.85% [at 42.5 µM] (inactive); `CN1CCCN=C1COC(=O)C(O)(c1ccccc1)C1CCCCC1` (stereo not given): -2.82% [at 42.5 µM] (inactive).
Regarding `COc1ccccc1N1CCN(CC(O)COc2cccc3ccccc23)CC1` (stereo not given), the “cAMP activity change” value is -1.51% [at 42.5 µM] (inactive).
Same read-out and setting: the result for `CS(=O)(=O)c1ccc(-c2cn3ccccc3n2)cc1` reads -0.894% [at 42.5 µM] (inactive); that for `O=C(O)CCc1nc(-c2ccccc2)c(-c2ccccc2)o1`, -0.706% [at 42.5 µM] (inactive).
Take `Clc1cc(Cl)nc(Cl)n1`: the “cAMP activity change” value is -0.0306% (inactive).
For the molecule `O=[N+]([O-])c1cc(C2CCCCC2)c(O)c([N+](=O)[O-])c1`, the “cAMP activity change” value is 2.04% (inactive).
Same read-out and setting: the result for `CCOC(=O)c1ccc(C#Cc2ccc3c(c2)C(C)(C)CCS3)nc1` reads 7.95% [at 42.5 µM] (inactive); that for `C1C[C@@H]2[C@H]3CC[C@H](C3)[C@@H]2C1`, -0.023% (inactive); that for `COc1cc(Nc2c(C#N)cnc3cc(OCCCN4CCN(C)CC4)c(OC)cc23)c(Cl)cc1Cl`, 0.0026% [at 42.5 µM] (inactive).
The same measure, in the same setting: next, `O=c1[nH]c2ccc(Cl)cc2o1`: -1.15% (inactive); `CC(C)c1nc(CN(C)C(=O)N[C@H](C(=O)N[C@@H](Cc2ccccc2)C[C@H](O)[C@H](Cc2ccccc2)NC(=O)OCc2cncs2)C(C)C)cs1`: -1.14% [at 42.5 µM] (inactive).
Same read-out and setting: the result for `OCCN1CCN(CCCN2c3ccccc3Sc3ccc(Cl)cc32)CC1` reads 1.26% [at 42.5 µM] (inactive); that for `CCOC(=O)c1ccc(O)c(O)c1`, -9.07% [at 42.5 µM] (inactive); that for `CC1(C)O[C@@H]2C[C@H]3[C@@H]4C[C@H](F)C5=CC(=O)C=C[C@]5(C)[C@H]4[C@@H](O)C[C@]3(C)[C@]2(C(=O)CO)O1`, 5.94% [at 42.5 µM] (inactive).
In the case of `O=C(O)CCC(=O)C(=O)O`, the “cAMP activity change” value is 1.76% (inactive).
As for `CCOC(=O)c1ccc(OCCN2C[C@H](O)[C@@H](O)[C@H](O)[C@H]2CO)cc1`, the “cAMP activity change” value was 1.76% [at 42.5 µM] (inactive).
As for `COC(=O)CCS`, the “cAMP activity change” value was 2.53% (inactive).
Still for that read-out and setting: next, `O=C=Nc1ccc(Cl)c(Cl)c1`: 11.1% (inactive).
